The list is not random: actives were taken first. Their share in the collection is about 1.7%.
ABCB6 inh MLPCN = inhibitors of human ABC transporter ABCB6 | Q9NP58 | K562-ABCB6 porphyrin accumulation, flow cytometry, 1 h; stronger effect = lower value | fluorescence ratio to DMSO, % at 10 µM | 360,000 compounds, 0.19% hits;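 active = fluorescence ratio to DMSO below 75%, the collection mean minus 3 SD; inconclusive = too few cells collected in the well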;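 also: signal is porphyrin accumulated inside mitochondria; 100% equals median channel fluorescence of DMSO control wells; lower ratio means ABCB6 inhibition with less porphyrin fluorescence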
TLR9-MyD88 block = inhibitors of human TLR9-MyD88 binding. CHO BLA complementation TLR9-MyD88, CCF4 FRET ratio. Q9NR96+Q99836. 340,000 compounds, 0.21% hits. inhibition, % at 4.98 µM. AID 504734;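 active = inhibition above the mean over all tested compounds plus 3 SD, cut at about 21% in these data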;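 also: 0% = DMSO only wells and 100% = clavulanate BLA inhibitor control wells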
Myeloid diff MLP = promotes myeloid progenitor differentiation | 360,000 compounds, 1% hits | calls only at 10 µM | AID 624256 | ER-HoxA9 myeloid progenitors, lysozyme-GFP differentiation, flow cytometry;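 active = normalized GFP-positive differentiation at or above the plate's own cutoff, the solvent-only control mean plus 3 SD; inconclusive = no clear call, values can overlap the other calls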;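 also: cells exposed to compound for four days before flow analysis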
NOD2-RIPK2 inh = inhibitors of human NOD2-RIPK2 interaction; O43353; CHO BLA complementation NOD2-RIPK2, CCF4 ratio; inhibition, % at 4.98 µM; 360,000 compounds, 0.38% hits; AID 624267; in the data active = inhibition above about 21%;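 also: 0% = vehicle only and 100% = reference blocker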
TLR4 MyD88 comp = inhibitors of human TLR4-MyD88 binding; O00206+Q99836; HeLa CL3-4 TLR4/MyD88 BLA complementation, FRET ratio; inhibition, % at 8.4 µM; 200,000 compounds, 0.18% hits; AID 861; in the data active = inhibition above about 25%;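 also: 0% = vehicle and 100% = reference inhibitor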
Myeloid diff = compounds promoting myeloid differentiation | shares compounds with Myeloid diff MLP | ER-HoxA9 myeloid progenitors, GFP/Mac1 double-positive flow | calls only | 2,300 compounds, 2% hits;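 active = share of green or green-and-red cells above 9 and 9% in run 1 or 4 and 3% in run 2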
GFP autofluor = compound fluorescence in myeloid differentiation counter-screen; shares compounds with Myeloid diff MLP; ER-HoxA9 myeloid progenitors, no estrogen, GFP autofluorescence flow cytometry; vehicle wells 0%, positive control 100%; fluorescence response, % (concentration not given with the values); 2,300 compounds, 7.4% hits;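 active = over 5% cells positive for green fluorescent reporter, or over 2% positive for both it and APC stain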;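 also: range taken on the double positive population between DMSO and positive control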
* marks the source's active call; other numbers are inactive results; i = inactive; ? = inconclusive; . = no result shown; + = active, no number.

SMILES	ABCB6 inh MLPCN	TLR9-MyD88 block	Myeloid diff MLP	NOD2-RIPK2 inh	TLR4 MyD88 comp	Myeloid diff	GFP autofluor
Oc1cccc(Nc2nc(O)c(/C=C3\C=Nc4ccccc43)s2)c1	134	-6	+	5	.	i	0
CCOC(=O)Nc1ccc2c(c1)Cc1cc([N+](=O)[O-])ccc1-2	98	6	i	15	.	.	.
O=C(CN1C(=O)COc2ccccc21)N(Cc1cccnc1)Cc1ccccc1F	98	10	i	-6	11	.	.
COC(=O)c1cccc(C(=O)Nc2ccc(F)cc2)n1	86	-1	i	-2	-15	i	0
COc1cccc(C2=CC(c3ccc(N(C)C)cc3)n3nnnc3N2)c1 (centres undefined)	107	8	i	12	-2	.	.
O=[N+]([O-])c1ccccc1SN(Cc1ccccc1)c1ccccn1	124	8	i	-4	1	i	0
COc1cc(-c2c(-c3ccsc3)sc3ccccc23)cc(OC)c1OC	102	8	i	-5	.	.	.
Cc1cc(NC(=O)c2ccccc2)n(-c2ccccc2)n1	95	8	i	-14	-1	.	.
Cc1ccc(S(=O)(=O)N2C[C@H]3C(=O)C[C@@H](c4ccccc4)N(S(=O)(=O)c4ccc(C)cc4)[C@H]3C[C@H]2c2cccc(C)c2)cc1	100	.	+	7	.	i	0
C[C@@H]1CN([C@@H](C)CO)C(=O)CCCn2cc(nn2)CO[C@H]1CN(C)C(=O)c1ccc2ccn(C)c2c1	103	-3	i	4	.	.	.
Cc1ccc(C(=O)Nc2ccc(C(=O)N/N=C/c3ccc(C)o3)cc2)cc1	97	-3	+	-7	.	i	1
COc1cccc(CN(CCC(=O)O)Cc2cccc(OC)c2)c1	102	5	i	8	.	.	.
CCc1ccc2nc(Nc3nc(COC)cc(=O)[nH]3)nc(C)c2c1	91	-7	.	5	-3	.	.
Cc1cc(C)n(-c2cc(N3CCN(S(=O)(=O)c4ccc(Br)cc4)CC3)ccc2[N+](=O)[O-])n1	98	-5	i	-6	-10	i	0
CC1CCN(c2ccc3nnc(CCC(=O)Nc4ccc(F)cc4)n3n2)CC1	100	2	i	-7	.	.	.
O=C(Nc1ccc2c(c1)OCO2)c1nn(-c2ccccc2)c(=O)c2ccccc12	102	-4	i	-5	-2	.	.
COc1cccc(CNC(=O)C2CCCN(c3nc4ccccc4o3)C2)c1 (centres undefined)	104	-3	i	7	1	i	0
COc1ccc(CCNC(=O)C2CC(=O)N(C3CCCCC3)C2)cc1OC (centres undefined)	100	-14	i	-6	.	.	.
CC[C@@H]1C(c2ccc(F)cc2)=NN(c2ccccc2)[C@H]1C(=O)N1CCOC1=O	105	-7	i	0	.	.	.
COCCn1c(=NC(=O)CCS(=O)(=O)c2ccccc2)sc2cc(F)ccc21	98	-2	i	-3	.	.	.
Cc1ccc(C(C(=O)NC2CCCC2)N(C(=O)c2csnn2)c2cccc(F)c2)o1 (centres undefined)	98	1	i	-9	.	.	.
CC(=O)n1cc(C2CC(=O)OC3=C2CC(=O)C(C)(C)C3)c2ccccc21 (centres undefined)	96	-6	i	-2	.	.	.
CN[C@H]1C[C@H]2c3[nH]c4ccccc4c3CCN2C(=O)[C@H]1[C@H](C)O	101	2	i	1	.	.	.
Cc1ccccc1CN(CC1CCC(C(=O)O)CC1)C(=S)Nc1ccccc1F (centres undefined)	96	-10	i	-8	-2	.	.
Cc1cccc(-n2c(Cc3ccccc3)nnc2SCC(=O)N2CCOCC2)c1	97	8	i	-8	0	i	1
SMILES	ABCB6 inh MLPCN	TLR9-MyD88 block	Myeloid diff MLP	NOD2-RIPK2 inh	TLR4 MyD88 comp	Myeloid diff	GFP autofluor
CC(=O)n1cc(C2C(=O)CCCC2=O)c2ccccc21	98	-11	i	-4	-2	i	1
CC(C)(C)NC(=O)CCN(/N=C/c1ccc([N+](=O)[O-])o1)C1=NS(=O)(=O)c2ccccc21	106	5	+	2	-4	i	1
Cc1ccc(O)c(NC(=O)c2cc3nc4c(c(C(F)(F)F)n3n2)CCc2ccccc2-4)c1	.	-6	i	8	0	i	0
COc1ccc(N2CCN(c3ccc(N)cc3C#N)CC2)cc1	97	-4	i	-3	3	.	.
COc1ccccc1NC(=O)CCc1nnc2ccc(N3CCCCC3)nn12	101	-2	i	-10	.	.	.
O=C(N/N=C/c1ccc[nH]1)c1ccc(COc2cccc3cccnc23)cc1	90	1	+	4	-1	i	0
CCOc1c(Cl)cc(/C=C/C(=O)N(CC)CC(=O)Nc2ccc(NC(C)=O)cc2)cc1OC	97	4	.	-3	.	.	.
NC(=O)c1sc2nc(-c3cccs3)ccc2c1N	115	2	i	2	.	.	.
O=C(Nc1ccccc1)C1Cc2c(-c3ccc(Cl)cc3)ccnc2O1 (centres undefined)	94	.	i	-1	.	.	.
CCN1C(=O)/C(=C/N2CCc3ccccc3C2)SC1=S	99	4	i	-10	.	.	.
Cc1ccc(O)c(NC(=O)CCC2CCCCC2)c1	102	-2	i	15	2	i	0
O=C(O)c1ccccn1	100	2	i	-17	.	.	.
Cc1nc(SCC(=O)NCc2ccco2)c2c(C)c(C)sc2n1	97	-10	i	-4	-1	.	.
Cc1cnc(C(=O)OCC(=O)N(Cc2ccccc2)C(C)C)cn1	83	-2	i	4	-7	.	.
Cc1ccc(/C=N/NC(=O)CNC(=O)COc2ccc(Cl)cc2)o1	96	15	+	-5	3	i	0
O=C(Nc1ccccc1NC(=O)NC1CCCCC1)NC1CCCCC1	98	-5	i	-7	-9	.	.
COc1cccc(Cn2nnc(C(=O)Nc3cc(C)ccc3OC)c2N)c1	99	4	+	1	2	i	88*
COc1cc(C2CC(=O)Nc3cc(C)c(C)cc32)cc(OC)c1OC (centres undefined)	98	-3	+	-10	-1	i	2
CN(C)c1nc(/C=C(\C#N)C(N)=O)c(Cl)n1-c1ccc(F)cc1	98	-9	i	-2	6	.	.
CCc1ccc(NC(=O)CCCN2C(=S)NC(C)(C)CC2C)cc1 (centres undefined)	93	3	i	6	-15	.	.
CCOc1ccccc1NC(=O)c1ccccc1-c1ccccc1	98	-7	i	9	.	.	.
COc1cc(NCc2ccccc2)c2ncn(C(C)C)c2c1	98	4	i	-4	.	.	.
Cc1ccc([C@H]2C[C@@H](O)[C@H](n3cc(COC(=O)c4ccccc4)nn3)CN2Cc2cccs2)cc1	103	5	i	9	.	i	0

Screens as filed in PubChem BioAssay.
